Rows were chosen to be rich in hits. Some 7.9% of all compounds tested hit in one or more screens of this group.
KB-V1 cytotox: KB-V1 MDR subline cytotoxicity. KB-V1 MDR cells viability, CellTiter-Glo, 72 h. Potency, µM (top dose mostly 46.1 µM), most hits filed as cytotoxic. hit rate 3.4% among 400,000; further: on the % scale 0 is the no-effect control and ±100 the full control effect; nearly all actives have a fitted effect of over 60% in size
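Cytotoxicity toward P-gp-expressing KB-V1 cells was determined as loss of CellTiter-Glo luminescence after 72 h at 37 degrees C. Compounds were tested in quantitative HTS format across a concentration range, with curves fitted to normalized data.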
KB-3-1 tox: KB-3-1 parental cell cytotoxicity | hit rate 1.4% among 400,000 | Potency, µM (highest dose often 46.1 µM), most hits filed as cytotoxic | KB-3-1 viability, CellTiter-Glo ATP luminescence, 72 h | AID 1347075; further: on the % scale 0 is the no-effect control and ±100 the full control effect; nearly all actives have a fitted effect of over 60% in size
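Here the drug-naive KB-3-1 line serves as comparator for MDR sub-line selectivity; cells received compound titrations, 72 h at 37 °C, then CellTiter-Glo readout.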
MCF10A rerep: inducers of DNA re-replication in MCF 10A breast cells. Potency, µM (doses to about 46.1 µM), for the others: at the top dose activity, positive = re-replication, hits mostly activators. MCF 10A DNA re-replication, Hoechst nuclear intensity, 48 h. hit rate 2.9% among 350,000; further: % of control where 0% means no effect; nearly all actives have a fitted effect of over 50% in size
HT1080-NT tox: kills 2HG-producing HT-1080-NT fibrosarcoma cells | HT-1080-NT fibrosarcoma viability, CellTiter-Glo ATP luminescence, 48 h | hit rate 1.6% among 360,000 | AID 686970 | Potency, µM (top dose mostly 46.1 µM), for the others: at the highest dose activity, negative = less viability, most hits filed as cytotoxic;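 further: NT is the 2HG producing partner of a matched IDH1 knockdown line; 0% = DMSO-treated cells and -100% = media-only wells without cells; nearly all actives have a fitted effect of over 55% in size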
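Luminescent CellTiter-Glo readout after 48 hours of compound exposure at 37 degrees C defined viability of HT-1080-NT cells. Activity was normalized to DMSO wells and cell-free media wells; concentration-response curves were fitted and assigned curve classes.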
SW480 rerep: DNA re-replication induction in SW480 cells; SW480 DNA re-replication, Hoechst DNA content imaging, 48 h; Potency, µM (doses to about 46.1 µM), inactives show at the highest dose re-replication activation, actives largely listed as activators; hit rate 1.8% among 340,000; further: % of control where 0% means no effect; nearly all actives have a fitted effect of over 55% in size
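Compounds, transferred as 23 nL by pin tool, were incubated with cells for 48 hr; DNA content per nucleus was then quantified by Hoechst staining and fluorescence plate imaging.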
HT1080 IDH1KD tx: kills HT-1080 cells with IDH1 knockdown; AID 686971; Potency, µM (titrated, usually from 46.1 µM), without a hit: at the top dose activity, negative = toxicity, usual class: cytotoxic; HT-1080 IDH1 knockdown viability, ATP luminescence, 48 h; hit rate 2% among 360,000;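 further: 0% = DMSO wells and -100% = cell-free medium wells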
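Luminescent ATP read-out (CellTiter-Glo, 10 min at room temperature) after 48 h compound exposure at 37 °C gave viability of IDH1-knockdown HT-1080 cells. Activity was normalised to DMSO and cell-free wells, then fitted as concentration-response curves.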
* marks the source's active call; other numbers are inactive results; i = inactive; ? = inconclusive; / = not tested or not shown; [ ] = dose if it differs, or a comment. The call rests on the fitted dose curve; in most records, active means well fitted curve in the direction sought with a large enough effect; inconclusive means small, poorly fitted or top-dose-only effect, or another doubt; inactive means no such curve, though single readings can be large; an effect the other way counts as inactive or inconclusive. Potency means the concentration at half of the fitted maximal effect.

SMILES	KB-V1 cytotox	KB-3-1 tox	MCF10A rerep	HT1080-NT tox	SW480 rerep	HT1080 IDH1KD tx
Clc1ccc2c(c1)[C@H]1OCC[C@H]1[C@@H](c1ccco1)N2	i	i	-2%	-4%	-3%	-8%
CCCc1nc2ccccc2c(C(=O)OCC(=O)N2CCc3ccccc32)c1CC	6.5µM*	?	21µM*	1%	0%	-16%
CCc1cc(C(=O)Cc2ccc(F)cc2)c(O)cc1O	16µM*	?	9%	?	-2%	?
COc1cccc(CN2C(=O)C3(SCC(=O)N3c3ccc(C)c(Cl)c3)c3ccccc32)c1 (stereo not given)	13µM*	13µM*	/	/	/	/
O=C(Nc1ccc(Cl)cc1)Nc1cc([N+](=O)[O-])ccc1F	i	i	18%	2%	6%	23%
Cc1nnc(SCC(=O)Nc2nsc(-c3ccccc3)n2)s1	i	i	-6%	10%	-1%	9%
Cc1ccc(/C=C2/CNC/C(=C/c3ccc(C)cc3)C2=O)cc1	4.1µM*	3.3µM*	?	15µM*	4.6µM*	23µM*
CC1Cc2cc(S(=O)(=O)NCc3ccccc3)ccc2N1C(=O)C1CCC1 (stereo not given)	?	i	?	-4%	0%	0%
CCN1CCN(CC(=O)Nc2sc3c(c2C#N)CCC(C)C3)CC1 (stereo not given)	?	?	?	18µM*	?	?
CN(Cc1cccc(F)c1)C(=O)CN1C(=O)NC2(CCc3ccccc32)C1=O (stereo not given)	i	i	8%	-9%	-8%	1%
N#Cc1cc2ccccc2nc1SCC(=O)Nc1ccc(S(=O)(=O)N2CCCC2)cc1	4.1µM*	i	24%	-19%	14%	-26%
CCC(=O)NNc1nc2c(C)cccc2s1	i	i	-4%	8%	i[1.84 µM]	5%
O=C(Nc1ccccc1F)NC1CCN(Cc2nnnn2Cc2ccc(F)cc2)CC1	15µM*	i	4%	4%	-2%	4%
COc1ccc(NC(=O)CC2C(=O)N(c3ccc(OC)cc3)C(=O)N2CCc2cccs2)cc1 (stereo not given)	15µM*	i	8%	0%	0%	8%
COc1cc(/C=C/CN2CCC(C(=O)NC(c3ccc(F)cc3)c3ccc4ccccc4n3)CC2)ccc1OC(C)=O (stereo not given)	i	?	/	16µM*	/	?
Cc1csc(SCC(=O)Nc2nc(-c3ccccc3)cs2)n1	i	i	4%	13%	-2%	6%
Cc1ccc(OCCOCCN2CCN(C)CC2)c(C(C)(C)C)c1	i	i	6%	-27%	6%	-17%
COc1ccc(C2=NN(C(=O)CCC(=O)O)C(c3ccc(F)cc3)C2)cc1 (stereo not given)	?	i	-3%	21%	-15%[1.84 µM]	14%
CCn1c(SCc2ccc(C(=O)O)cc2)nnc1-c1ccc(Cl)cc1	i	i	-4%	-1%	2%	-1%
O=C(Cn1cnc2sc(-c3ccccc3)cc2c1=O)NCc1ccccc1	i	7.3µM*	4.6µM*	7.9µM*	16µM*	6.3µM*
Cc1c(Cl)c([N+](=O)[O-])nn1CCCC(=O)O	i	i	3%	17%	-2%	16%
COc1ccc(NC(=O)CSc2ccccn2)cc1OC	i	i	13%	6%	0%	3%
O=C(N/N=C/C(Br)=C/c1ccccc1)c1cnccn1	i	i	16µM*	?	3.3µM*	?
COc1ccc(-c2csc(NC(=O)C3CCN(c4ncnc5sc(C)c(C)c45)CC3)n2)cc1OC	i	?	?	5.8µM*	-104%	?
COC(=O)c1ccc(C2NC(c3ccc4c(c3)OCO4)=CC(c3ccccc3O)N2)cc1 (stereo not given)	i	i	/	/	/	/
SMILES	KB-V1 cytotox	KB-3-1 tox	MCF10A rerep	HT1080-NT tox	SW480 rerep	HT1080 IDH1KD tx
O=C(Nc1nc(-c2ccccc2)c(-c2ccccc2)s1)c1ccc(S(=O)(=O)N2CCCC2)cc1	4.1µM*	?	7%	7%	-3%	7%
O=C(N/N=C/c1c[nH]c2ccccc12)C1COc2ccccc2O1 (stereo not given)	2.6µM*	5.8µM*	21µM*	3.7µM*	?	5.8µM*
CCOc1cc(C(=O)NCc2ccncc2)cc(OCC)c1OCC	7.3µM*	i	1%	10%	-10%	4%
COc1ccc2c(=O)cc(-c3ccncc3)oc2c1OC	?	?	?	?	?	23µM*
O=C(c1cccc(C(F)(F)F)c1)c1c[nH]c(C(=O)NCC2CCCO2)c1 (stereo not given)	?	i	-10%	-10%	5%	-11%
COc1cc2c(C#CCCCO)c(-c3ccc(C#N)cc3)oc(=O)c2cc1OC	?	i	6.5µM*	-12%	?	0%
O=C(NC1CCCCC1)N1CCN(C2CCCCC2)CC1	i	i	-3%	-27%	24%	-29%
COc1ccc(-c2n[nH]c3c2C(c2ccc(OC)c(OC)c2)N(c2ccccc2)C3=O)cc1 (stereo not given)	15µM*	?	22%	?	-2%	?
O=C(CSc1nc(-c2ccccc2)c(-c2ccccc2)o1)Nc1nnc(-c2ccccc2)s1	7.3µM*	i	0%	3%	-10%	8%
O=C(C1=C[C@@H](C2CCCCC2)C[C@@H](OCc2ccc(CO)cc2)O1)N1CCOCC1	i	i	6%	-8%	0.18µM*	-3%
COc1ccc(S(=O)(=O)N/N=c2\oc3c(OC)cccc3cc2S(=O)(=O)c2ccc(C)cc2)cc1OC	i	i	?	-20%	?	-13%
CCN(Cc1ccccc1)c1ccc(/C=C(\C#N)c2ccccn2)cc1	?	i	21µM*	-11%	18%	-7%
O=c1c2ccccc2sn1-c1ccccc1	i	?	9.2µM*	?	12µM*	16µM*
CCCn1c(=N)c(C(=O)NCc2cccnc2)cc2c(=O)n3ccccc3nc21	i	i	/	/	/	/
Cc1noc(C)c1C(=O)Nc1ccc(S(=O)(=O)N2CCCCC2)cc1	?	i	3%	3%	-5%	0%
CCOc1ccc(CCNC(=O)CSc2nnnn2-c2ccc(C)cc2C)cc1OCC	?	i	/	/	/	/

From PubChem
